Test results: ChEMBL document CHEMBL1961873, “Compounds: GSK PKIS; Assays: Nanosyn kinase panel” (2012)

Experiments:
[1] = target: T1, Inhibitor of nuclear factor kappa-B kinase subunit epsilon (Homo sapiens) (UniProt Q14164); conditions: at 1 µM;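 note: reported values are averaged percent inhibition figures against human IKKε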
T1 sequence (whole entry): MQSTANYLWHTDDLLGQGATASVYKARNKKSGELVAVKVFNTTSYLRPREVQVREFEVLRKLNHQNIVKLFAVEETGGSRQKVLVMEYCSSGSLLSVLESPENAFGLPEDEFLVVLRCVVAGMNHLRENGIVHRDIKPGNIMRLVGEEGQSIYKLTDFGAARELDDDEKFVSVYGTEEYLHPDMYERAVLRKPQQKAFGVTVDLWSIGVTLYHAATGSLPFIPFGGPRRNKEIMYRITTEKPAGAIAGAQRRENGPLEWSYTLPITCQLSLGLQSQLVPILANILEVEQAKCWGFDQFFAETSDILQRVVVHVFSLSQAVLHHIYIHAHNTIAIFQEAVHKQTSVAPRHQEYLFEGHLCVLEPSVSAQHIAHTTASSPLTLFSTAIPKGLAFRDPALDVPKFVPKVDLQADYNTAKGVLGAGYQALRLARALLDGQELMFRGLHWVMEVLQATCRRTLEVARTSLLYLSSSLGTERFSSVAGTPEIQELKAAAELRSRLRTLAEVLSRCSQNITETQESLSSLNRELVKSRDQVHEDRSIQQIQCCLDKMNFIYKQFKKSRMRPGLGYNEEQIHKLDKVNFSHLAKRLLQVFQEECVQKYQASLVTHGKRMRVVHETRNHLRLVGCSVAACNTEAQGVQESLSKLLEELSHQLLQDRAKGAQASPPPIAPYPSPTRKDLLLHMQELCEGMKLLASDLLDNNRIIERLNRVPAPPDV

[2] = target: T2, Serine/threonine-protein kinase Nek1 (Homo sapiens) (UniProt Q96PY6); conditions: at 0.1 µM
T2 sequence (whole entry): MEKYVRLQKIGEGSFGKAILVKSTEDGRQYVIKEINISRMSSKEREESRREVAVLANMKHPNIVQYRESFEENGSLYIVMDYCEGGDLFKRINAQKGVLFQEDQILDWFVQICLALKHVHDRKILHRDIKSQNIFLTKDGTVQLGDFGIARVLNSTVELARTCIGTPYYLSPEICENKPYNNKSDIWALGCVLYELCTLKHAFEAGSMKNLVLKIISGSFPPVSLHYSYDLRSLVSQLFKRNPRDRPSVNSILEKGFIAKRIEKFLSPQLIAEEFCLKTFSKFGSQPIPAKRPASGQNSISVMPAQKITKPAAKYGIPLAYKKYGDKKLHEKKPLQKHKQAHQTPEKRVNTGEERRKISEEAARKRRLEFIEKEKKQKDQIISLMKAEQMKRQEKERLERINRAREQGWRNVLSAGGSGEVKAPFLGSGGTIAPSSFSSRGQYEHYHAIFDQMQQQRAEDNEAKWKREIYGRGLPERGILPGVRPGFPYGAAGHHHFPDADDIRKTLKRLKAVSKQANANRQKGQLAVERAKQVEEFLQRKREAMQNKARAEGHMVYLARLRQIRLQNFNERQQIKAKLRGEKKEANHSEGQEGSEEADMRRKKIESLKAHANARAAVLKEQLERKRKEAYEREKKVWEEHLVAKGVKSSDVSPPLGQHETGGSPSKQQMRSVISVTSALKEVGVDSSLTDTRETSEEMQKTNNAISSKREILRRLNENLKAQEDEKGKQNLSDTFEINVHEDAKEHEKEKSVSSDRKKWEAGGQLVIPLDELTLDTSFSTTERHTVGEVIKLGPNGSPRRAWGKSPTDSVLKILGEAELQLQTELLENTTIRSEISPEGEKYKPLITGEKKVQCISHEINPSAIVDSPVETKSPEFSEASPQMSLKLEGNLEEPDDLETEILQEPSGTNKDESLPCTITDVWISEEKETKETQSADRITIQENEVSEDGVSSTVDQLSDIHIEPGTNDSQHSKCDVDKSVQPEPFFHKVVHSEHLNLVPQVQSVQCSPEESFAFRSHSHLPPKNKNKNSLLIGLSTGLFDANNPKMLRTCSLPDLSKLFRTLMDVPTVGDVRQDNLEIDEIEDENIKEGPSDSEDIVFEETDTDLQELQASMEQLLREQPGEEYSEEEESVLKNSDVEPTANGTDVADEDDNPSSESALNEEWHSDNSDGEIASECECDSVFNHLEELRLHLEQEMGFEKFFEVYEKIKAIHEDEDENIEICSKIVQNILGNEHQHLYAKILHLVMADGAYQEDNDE

[3] = target: T2, Serine/threonine-protein kinase Nek1 (Homo sapiens); conditions: at 1 µM
[4] = target: T3, Serine/threonine-protein kinase Nek2 (Homo sapiens) (UniProt P51955); conditions: at 0.1 µM
T3 sequence (whole entry): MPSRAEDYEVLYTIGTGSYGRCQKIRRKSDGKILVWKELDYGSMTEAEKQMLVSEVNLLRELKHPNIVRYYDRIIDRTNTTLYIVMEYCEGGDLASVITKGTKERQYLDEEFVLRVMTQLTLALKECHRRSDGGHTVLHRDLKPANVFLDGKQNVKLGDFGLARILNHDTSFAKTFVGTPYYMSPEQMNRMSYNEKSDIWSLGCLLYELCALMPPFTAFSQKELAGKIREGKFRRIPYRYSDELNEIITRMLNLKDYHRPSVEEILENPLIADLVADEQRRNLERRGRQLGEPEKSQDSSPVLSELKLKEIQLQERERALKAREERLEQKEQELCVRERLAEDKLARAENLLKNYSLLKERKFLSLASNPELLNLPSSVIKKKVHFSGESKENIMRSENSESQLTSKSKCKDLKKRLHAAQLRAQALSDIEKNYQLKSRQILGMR

[5] = target: T3, Serine/threonine-protein kinase Nek2 (Homo sapiens); conditions: at 1 µM
[6] = target: Serine/threonine-protein kinase Nek6 (Homo sapiens) (UniProt Q9HC98); conditions: at 0.1 µM
[7] = target: Serine/threonine-protein kinase Nek6 (Homo sapiens) (UniProt Q9HC98); conditions: at 1 µM
[8] = target: Serine/threonine-protein kinase Nek7 (Homo sapiens) (UniProt Q8TDX7); conditions: at 0.1 µM
[9] = target: Serine/threonine-protein kinase Nek7 (Homo sapiens) (UniProt Q8TDX7); conditions: at 1 µM
[10] = target: T4, Serine/threonine-protein kinase Nek9 (Homo sapiens) (UniProt Q8TD19); conditions: at 0.1 µM
T4 sequence (whole entry): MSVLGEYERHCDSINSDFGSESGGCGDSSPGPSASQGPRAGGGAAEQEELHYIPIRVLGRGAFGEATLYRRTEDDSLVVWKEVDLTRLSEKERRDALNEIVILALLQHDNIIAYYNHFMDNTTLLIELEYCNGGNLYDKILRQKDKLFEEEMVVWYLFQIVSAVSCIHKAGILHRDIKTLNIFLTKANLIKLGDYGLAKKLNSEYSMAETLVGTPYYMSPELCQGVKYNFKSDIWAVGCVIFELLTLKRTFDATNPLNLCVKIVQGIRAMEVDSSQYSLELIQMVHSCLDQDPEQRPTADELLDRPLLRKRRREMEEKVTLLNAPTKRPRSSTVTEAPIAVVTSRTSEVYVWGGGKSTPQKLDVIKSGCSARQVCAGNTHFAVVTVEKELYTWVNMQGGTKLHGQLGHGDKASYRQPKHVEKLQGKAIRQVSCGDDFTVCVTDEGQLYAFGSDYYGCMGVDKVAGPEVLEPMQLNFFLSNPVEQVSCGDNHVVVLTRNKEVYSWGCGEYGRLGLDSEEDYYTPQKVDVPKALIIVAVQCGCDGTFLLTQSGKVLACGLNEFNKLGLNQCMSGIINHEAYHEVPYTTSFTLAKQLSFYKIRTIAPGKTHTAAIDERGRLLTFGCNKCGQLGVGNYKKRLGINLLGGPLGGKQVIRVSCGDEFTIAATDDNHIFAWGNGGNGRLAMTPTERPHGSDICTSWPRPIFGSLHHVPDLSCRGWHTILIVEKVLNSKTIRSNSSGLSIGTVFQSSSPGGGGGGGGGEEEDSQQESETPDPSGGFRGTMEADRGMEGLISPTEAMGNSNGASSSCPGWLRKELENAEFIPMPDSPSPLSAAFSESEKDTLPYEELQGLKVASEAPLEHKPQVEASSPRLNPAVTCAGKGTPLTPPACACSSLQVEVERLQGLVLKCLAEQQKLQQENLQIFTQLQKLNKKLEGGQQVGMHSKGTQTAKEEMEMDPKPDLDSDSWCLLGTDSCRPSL

[11] = target: T4, Serine/threonine-protein kinase Nek9 (Homo sapiens); conditions: at 1 µM
[12] = target: Serine/threonine-protein kinase PLK1 (Homo sapiens) (UniProt P53350); conditions: at 0.1 µM
[13] = target: Serine/threonine-protein kinase PLK1 (Homo sapiens) (UniProt P53350); conditions: at 1 µM
[14] = target: T5, Dual specificity protein kinase TTK (Homo sapiens) (UniProt P33981); conditions: at 0.1 µM
T5 sequence (whole entry): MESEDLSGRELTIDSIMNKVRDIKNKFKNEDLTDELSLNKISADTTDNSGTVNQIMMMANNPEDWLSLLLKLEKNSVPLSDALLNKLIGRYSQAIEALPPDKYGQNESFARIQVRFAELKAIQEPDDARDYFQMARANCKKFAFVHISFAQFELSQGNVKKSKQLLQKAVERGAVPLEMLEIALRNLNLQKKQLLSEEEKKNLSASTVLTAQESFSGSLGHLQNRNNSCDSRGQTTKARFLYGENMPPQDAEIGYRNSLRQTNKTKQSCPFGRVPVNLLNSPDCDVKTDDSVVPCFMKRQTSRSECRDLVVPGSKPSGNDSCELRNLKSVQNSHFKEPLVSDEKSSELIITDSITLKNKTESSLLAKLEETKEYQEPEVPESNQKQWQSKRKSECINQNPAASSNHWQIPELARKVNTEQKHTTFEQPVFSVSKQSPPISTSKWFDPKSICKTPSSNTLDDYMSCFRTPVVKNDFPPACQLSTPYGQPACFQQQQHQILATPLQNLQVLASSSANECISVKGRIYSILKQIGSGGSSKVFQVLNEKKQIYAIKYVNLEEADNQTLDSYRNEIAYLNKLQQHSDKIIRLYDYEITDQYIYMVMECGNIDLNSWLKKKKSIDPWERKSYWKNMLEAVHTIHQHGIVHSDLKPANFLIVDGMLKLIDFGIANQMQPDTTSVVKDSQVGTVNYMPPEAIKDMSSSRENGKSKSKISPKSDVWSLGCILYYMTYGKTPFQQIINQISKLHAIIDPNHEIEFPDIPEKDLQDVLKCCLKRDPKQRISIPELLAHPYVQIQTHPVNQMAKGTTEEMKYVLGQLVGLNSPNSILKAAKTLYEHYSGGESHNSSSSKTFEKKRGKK

[15] = system: T6, Receptor-type tyrosine-protein kinase FLT3 (Homo sapiens), P36888 [D835Y]; conditions: at 1 µM
T6 sequence (whole entry): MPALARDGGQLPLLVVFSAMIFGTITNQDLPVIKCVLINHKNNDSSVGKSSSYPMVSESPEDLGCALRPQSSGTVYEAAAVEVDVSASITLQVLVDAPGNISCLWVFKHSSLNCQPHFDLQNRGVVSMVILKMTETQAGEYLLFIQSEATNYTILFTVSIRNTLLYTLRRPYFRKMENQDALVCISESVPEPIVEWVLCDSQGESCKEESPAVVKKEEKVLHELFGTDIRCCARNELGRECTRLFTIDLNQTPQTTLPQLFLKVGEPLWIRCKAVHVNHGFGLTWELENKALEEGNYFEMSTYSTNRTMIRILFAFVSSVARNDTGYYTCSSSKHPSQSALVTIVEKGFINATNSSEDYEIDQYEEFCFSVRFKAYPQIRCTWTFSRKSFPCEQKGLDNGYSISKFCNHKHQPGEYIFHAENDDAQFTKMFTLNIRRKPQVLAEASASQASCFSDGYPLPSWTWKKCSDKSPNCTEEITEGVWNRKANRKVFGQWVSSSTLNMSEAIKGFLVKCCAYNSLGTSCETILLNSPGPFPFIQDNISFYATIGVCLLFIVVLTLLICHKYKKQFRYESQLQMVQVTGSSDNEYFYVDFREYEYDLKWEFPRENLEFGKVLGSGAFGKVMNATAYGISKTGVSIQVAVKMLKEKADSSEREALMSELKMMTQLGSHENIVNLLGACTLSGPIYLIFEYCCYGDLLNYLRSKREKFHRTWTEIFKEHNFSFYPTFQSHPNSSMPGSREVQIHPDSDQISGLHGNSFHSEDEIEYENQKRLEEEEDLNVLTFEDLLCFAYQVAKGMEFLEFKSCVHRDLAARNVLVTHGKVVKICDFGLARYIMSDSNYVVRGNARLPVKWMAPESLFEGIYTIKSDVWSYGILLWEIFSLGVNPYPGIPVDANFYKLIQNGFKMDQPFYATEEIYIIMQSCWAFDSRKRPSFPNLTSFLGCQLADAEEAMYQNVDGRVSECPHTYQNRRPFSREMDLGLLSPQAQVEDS

[16] = target: Vascular endothelial growth factor receptor 3 (Homo sapiens) (UniProt P35916); conditions: at 0.1 µM
[17] = target: Vascular endothelial growth factor receptor 3 (Homo sapiens) (UniProt P35916); conditions: at 1 µM
[18] = target: Macrophage colony-stimulating factor 1 receptor (Homo sapiens) (UniProt P07333); conditions: at 0.1 µM
[19] = target: Macrophage colony-stimulating factor 1 receptor (Homo sapiens) (UniProt P07333); conditions: at 1 µM
[20] = target: Tyrosine-protein kinase Fyn (Homo sapiens) (UniProt P06241); conditions: at 0.1 µM
Sequence of Tyrosine-protein kinase Fyn (Homo sapiens) (P06241 2-537 limits assumed): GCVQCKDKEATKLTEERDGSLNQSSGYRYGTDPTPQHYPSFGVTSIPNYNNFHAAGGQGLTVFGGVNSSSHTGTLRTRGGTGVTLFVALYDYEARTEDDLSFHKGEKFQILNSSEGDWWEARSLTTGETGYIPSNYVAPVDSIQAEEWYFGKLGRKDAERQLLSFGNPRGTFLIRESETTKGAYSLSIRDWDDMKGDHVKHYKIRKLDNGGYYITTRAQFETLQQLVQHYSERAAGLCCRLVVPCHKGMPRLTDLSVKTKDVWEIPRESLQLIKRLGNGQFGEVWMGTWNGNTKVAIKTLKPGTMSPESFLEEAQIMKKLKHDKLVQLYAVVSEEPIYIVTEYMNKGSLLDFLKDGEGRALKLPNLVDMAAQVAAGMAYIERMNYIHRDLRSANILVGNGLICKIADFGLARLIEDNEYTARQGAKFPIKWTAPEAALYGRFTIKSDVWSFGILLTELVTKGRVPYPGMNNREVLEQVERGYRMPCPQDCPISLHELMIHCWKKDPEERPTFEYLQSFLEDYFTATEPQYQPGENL

Sequence of Serine/threonine-protein kinase Nek6 (Homo sapiens) (Q9HC98 whole entry): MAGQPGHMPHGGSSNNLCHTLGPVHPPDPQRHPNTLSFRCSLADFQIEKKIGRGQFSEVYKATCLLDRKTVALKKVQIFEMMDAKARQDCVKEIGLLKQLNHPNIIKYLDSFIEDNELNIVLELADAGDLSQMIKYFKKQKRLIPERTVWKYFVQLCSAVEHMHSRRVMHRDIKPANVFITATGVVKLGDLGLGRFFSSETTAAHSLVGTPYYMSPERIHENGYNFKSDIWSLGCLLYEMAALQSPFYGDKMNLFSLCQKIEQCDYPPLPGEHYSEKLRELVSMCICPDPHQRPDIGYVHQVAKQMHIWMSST
Sequence of Vascular endothelial growth factor receptor 3 (Homo sapiens) (P35916 whole entry): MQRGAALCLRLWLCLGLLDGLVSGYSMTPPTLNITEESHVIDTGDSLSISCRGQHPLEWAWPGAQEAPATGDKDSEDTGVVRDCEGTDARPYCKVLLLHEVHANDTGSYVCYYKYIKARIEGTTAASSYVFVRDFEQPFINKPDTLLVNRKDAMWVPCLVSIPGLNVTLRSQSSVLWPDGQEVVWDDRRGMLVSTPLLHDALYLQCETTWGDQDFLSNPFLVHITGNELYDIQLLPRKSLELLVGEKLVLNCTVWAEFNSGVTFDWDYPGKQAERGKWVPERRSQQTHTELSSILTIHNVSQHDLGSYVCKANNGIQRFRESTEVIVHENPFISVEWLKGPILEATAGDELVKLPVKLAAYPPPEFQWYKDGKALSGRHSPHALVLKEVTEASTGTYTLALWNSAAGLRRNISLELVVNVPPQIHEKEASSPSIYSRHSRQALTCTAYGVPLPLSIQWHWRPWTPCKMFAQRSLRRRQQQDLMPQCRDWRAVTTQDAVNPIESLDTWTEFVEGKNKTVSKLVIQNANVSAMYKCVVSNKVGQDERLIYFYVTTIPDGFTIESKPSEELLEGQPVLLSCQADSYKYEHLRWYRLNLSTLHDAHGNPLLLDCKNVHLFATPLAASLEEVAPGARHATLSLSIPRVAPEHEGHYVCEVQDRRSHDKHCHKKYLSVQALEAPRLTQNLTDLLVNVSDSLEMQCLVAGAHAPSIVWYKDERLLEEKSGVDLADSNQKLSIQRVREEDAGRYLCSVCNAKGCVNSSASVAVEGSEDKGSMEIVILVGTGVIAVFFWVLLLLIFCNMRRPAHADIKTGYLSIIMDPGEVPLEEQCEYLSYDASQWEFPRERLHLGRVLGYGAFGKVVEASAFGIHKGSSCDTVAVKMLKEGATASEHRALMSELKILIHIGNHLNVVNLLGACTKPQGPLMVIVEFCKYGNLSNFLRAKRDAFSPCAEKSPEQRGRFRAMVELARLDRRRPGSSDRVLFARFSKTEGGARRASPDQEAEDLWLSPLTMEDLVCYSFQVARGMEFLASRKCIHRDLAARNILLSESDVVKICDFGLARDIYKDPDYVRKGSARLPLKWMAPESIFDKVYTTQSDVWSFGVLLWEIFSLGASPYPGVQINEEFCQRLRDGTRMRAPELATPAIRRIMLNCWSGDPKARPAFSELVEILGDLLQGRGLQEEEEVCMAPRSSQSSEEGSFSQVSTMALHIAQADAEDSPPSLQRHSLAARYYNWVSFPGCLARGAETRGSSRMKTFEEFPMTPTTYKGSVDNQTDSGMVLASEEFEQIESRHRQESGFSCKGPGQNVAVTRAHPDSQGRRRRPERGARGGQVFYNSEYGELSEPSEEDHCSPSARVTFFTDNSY
Sequence of Macrophage colony-stimulating factor 1 receptor (Homo sapiens) (P07333 whole entry): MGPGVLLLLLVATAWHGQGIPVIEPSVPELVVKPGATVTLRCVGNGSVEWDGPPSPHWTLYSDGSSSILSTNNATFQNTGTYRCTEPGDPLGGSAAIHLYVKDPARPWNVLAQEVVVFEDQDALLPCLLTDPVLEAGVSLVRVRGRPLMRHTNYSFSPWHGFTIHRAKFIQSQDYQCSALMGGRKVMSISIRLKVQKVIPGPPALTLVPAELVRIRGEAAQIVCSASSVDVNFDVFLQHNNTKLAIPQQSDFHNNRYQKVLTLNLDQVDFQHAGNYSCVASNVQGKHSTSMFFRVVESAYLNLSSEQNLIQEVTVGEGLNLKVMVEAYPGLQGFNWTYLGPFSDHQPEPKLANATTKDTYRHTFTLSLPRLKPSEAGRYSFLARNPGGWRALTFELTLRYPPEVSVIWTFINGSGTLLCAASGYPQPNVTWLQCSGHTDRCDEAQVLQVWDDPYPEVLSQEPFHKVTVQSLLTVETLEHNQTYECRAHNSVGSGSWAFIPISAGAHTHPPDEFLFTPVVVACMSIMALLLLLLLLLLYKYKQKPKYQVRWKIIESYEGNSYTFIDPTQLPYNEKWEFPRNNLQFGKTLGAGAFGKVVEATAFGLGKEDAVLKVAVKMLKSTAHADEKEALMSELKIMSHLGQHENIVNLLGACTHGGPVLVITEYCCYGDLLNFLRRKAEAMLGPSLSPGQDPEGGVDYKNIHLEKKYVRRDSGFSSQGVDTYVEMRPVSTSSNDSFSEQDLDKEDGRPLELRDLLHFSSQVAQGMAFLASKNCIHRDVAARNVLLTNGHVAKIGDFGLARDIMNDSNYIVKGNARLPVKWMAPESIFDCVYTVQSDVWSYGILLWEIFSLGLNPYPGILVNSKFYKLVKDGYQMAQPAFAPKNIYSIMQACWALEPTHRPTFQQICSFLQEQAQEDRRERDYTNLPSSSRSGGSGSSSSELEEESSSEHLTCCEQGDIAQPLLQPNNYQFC
Sequence of Serine/threonine-protein kinase PLK1 (Homo sapiens) (P53350 whole entry): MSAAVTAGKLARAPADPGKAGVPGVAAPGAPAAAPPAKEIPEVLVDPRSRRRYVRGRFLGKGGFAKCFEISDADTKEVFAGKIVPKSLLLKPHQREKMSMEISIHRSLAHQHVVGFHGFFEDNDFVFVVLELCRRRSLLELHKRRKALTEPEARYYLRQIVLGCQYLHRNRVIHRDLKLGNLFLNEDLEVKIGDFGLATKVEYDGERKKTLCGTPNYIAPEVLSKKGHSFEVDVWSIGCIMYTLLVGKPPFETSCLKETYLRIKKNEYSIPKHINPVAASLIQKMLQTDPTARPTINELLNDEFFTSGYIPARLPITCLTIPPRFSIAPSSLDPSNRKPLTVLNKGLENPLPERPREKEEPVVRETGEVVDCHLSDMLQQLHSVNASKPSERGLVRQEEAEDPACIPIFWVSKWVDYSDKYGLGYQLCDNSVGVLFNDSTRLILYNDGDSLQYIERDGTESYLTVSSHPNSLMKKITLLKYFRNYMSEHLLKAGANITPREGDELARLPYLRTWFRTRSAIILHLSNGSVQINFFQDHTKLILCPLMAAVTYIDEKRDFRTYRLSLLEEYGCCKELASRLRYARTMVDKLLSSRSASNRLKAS
Sequence of Serine/threonine-protein kinase Nek7 (Homo sapiens) (Q8TDX7 whole entry, looked up): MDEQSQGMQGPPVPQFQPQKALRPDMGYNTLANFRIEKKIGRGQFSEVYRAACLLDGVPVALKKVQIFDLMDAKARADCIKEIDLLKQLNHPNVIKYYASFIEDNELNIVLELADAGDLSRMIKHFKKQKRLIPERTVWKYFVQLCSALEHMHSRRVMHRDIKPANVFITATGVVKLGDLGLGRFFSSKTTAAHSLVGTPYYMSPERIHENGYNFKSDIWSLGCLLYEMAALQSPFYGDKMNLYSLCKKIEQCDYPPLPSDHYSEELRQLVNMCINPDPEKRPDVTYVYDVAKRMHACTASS

| Structure (SMILES) | inhibition [1] [%] | inhibition [2] [%] | inhibition [3] [%] | inhibition [4] [%] | inhibition [5] [%] | inhibition [6] [%] | inhibition [7] [%] | inhibition [8] [%] | inhibition [9] [%] | inhibition [10] [%] | inhibition [11] [%] | inhibition [12] [%] | inhibition [13] [%] | inhibition [14] [%] | inhibition [15] [%] | inhibition [16] [%] | inhibition [17] [%] | inhibition [18] [%] | inhibition [19] [%] | inhibition [20] [%] |
| --- | --- | --- | --- | --- | --- | --- | --- | --- | --- | --- | --- | --- | --- | --- | --- | --- | --- | --- | --- | --- |
| COc1ccc(C2=C(N3CCc4ccccc43)C(=O)NC2=O)cc1 | 19.1 | 2.77 | 5.54 | 5.3 | 6.47 | 2.74 | 1.65 | 3.11 | 3.74 | 11.3 | 7.64 | 4.84 | 4.9 | 9.59 | 3.5 | 1.33 | 3.21 | 2.49 | 4.23 | 2.77 |
| O=C1Nc2ccc(I)cc2C1=Cc1cc(Br)c(O)c(Br)c1 | 3.78 | 2.45 | 3.61 | 4.91 | 3.15 | 1.35 | 3.89 | 4.66 | 10.6 | 9.81 | 7.24 | 5.57 | 9.77 | 10.4 | 2.02 | 0.19 | -3.58 | 4.92 | 5.58 | 3 |
